From PubChem BioAssay
Active and inactive are the calls of the source.

How the values were obtained:
[1] = biological target: Albumin (Bos taurus) (UniProt P02769); test: bovine serum albumin binders on microarray, profiling panel, artefact control for SMM control protein annotation, biochemical, small-molecule microarray, Alexa647 label, 635/667 nm fluorescence (AID 1118); details: BSA-A647 binding, fluorescence 635 nm, higher = more signal;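 also: score merges 667 nm emission intensity and signal-to-noise per printed compound spot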
Sequence of Albumin (Bos taurus) (P02769 whole entry, looked up): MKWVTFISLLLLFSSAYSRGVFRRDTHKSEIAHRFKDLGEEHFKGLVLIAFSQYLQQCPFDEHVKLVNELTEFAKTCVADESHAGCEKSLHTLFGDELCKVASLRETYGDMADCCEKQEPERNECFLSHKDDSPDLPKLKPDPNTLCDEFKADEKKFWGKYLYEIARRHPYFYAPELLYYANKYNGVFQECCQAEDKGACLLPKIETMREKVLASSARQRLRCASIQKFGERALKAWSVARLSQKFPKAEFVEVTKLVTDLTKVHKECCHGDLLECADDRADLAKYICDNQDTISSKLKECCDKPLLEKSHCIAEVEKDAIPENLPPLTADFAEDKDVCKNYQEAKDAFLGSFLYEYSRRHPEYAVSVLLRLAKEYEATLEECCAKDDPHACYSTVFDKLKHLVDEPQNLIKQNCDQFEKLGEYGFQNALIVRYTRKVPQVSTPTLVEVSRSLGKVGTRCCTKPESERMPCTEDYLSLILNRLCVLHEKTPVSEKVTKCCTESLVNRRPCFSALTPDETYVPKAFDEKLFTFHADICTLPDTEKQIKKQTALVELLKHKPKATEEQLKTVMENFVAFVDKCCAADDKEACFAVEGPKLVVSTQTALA

[2] = small-molecule microarray binders of probe aXIP, primary screen, biochemical, NeuroSMM set, 635/667 nm fluorescence (AID 1119); details: higher = more signal, called active from +8 up or from −8 down;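 also: probe is the protein aXip251-270 applied at 1 µg/mL to compound-printed slides; binding of probe to printed compounds measured as 667 nm fluorescence plus signal to noise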
[3] = small-molecule binders of probe aNOTCH3, primary screen, biochemical, small-molecule microarray, 635/667 nm fluorescence (AID 1120); details: higher = more signal;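 also: probe is a biotin-tagged antibody raised against NOTCH3 rather than NOTCH3 protein; score merges spot fluorescence near 667 nm with spot signal to noise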
[4] = small-molecule binders of probe aNOTCH2, primary screen, biochemical, small-molecule microarray, 635/667 nm fluorescence (AID 1121); details: higher = more signal;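 also: score merges feature fluorescence read at 667 nm with its signal to noise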
[5] = biological target: Carbonic anhydrase 2 (Homo sapiens) (UniProt P00918); test: CAII small-molecule binders, profiling panel, biochemical, small-molecule microarray, Alexa647-labelled CAII (AID 1122); details: CAII-A647 binding fluorescence, higher = more signal
[6] = COS7 lysate on small-molecule microarray, probe aHis, 635 nm (AID 1123); details: COS7 cell lysate, fluorescence, higher = more signal;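 also: z-score combines 667nm fluorescence intensity with signal-to-noise per printed compound spot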
[7] = compound binding in COS7 lysate, probe aLAP1, primary screen, cell lysate, small-molecule microarray (AID 1124); details: probe aLAP1, fluorescence, higher = more signal;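 also: lysate comes from COS7 cells expressing LAP1 and is applied at 0.3 µg/mL; score merges spot fluorescence near 667 nm with signal-to-noise over triplicate slides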
[8] = test system: Sam68 (KHDRBS1); test: Sam68 small-molecule binders, primary screen, biochemical, small-molecule microarray, 635 nm fluorescence (AID 1125); details: small-molecule microarray binding, higher = more signal;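 also: score merges 667 nm channel intensity with signal to noise over triplicate slides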
[9] = test system: Chordin-like protein 2 (CHRDL2); test: CHRDL2 small-molecule binders, primary screen, biochemical, small-molecule microarray, 635 nm fluorescence (AID 1126); details: small-molecule microarray binding, fluorescence 635 nm; higher = more signal;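 also: printed compound slides probed with Chrdl2 protein at 4 µg/mL for 1 h at 4 C; score merges 667 nm emission intensity with signal to noise over three replicate slides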
[10] = biological target: Concanavalin-A (Canavalia ensiformis) (UniProt P02866); test: ConA small-molecule binders, primary screen, artefact control for SMM control protein annotation, biochemical, small-molecule microarray, Alexa647 label, 635 nm (AID 1127); details: ConA-A647 binding fluorescence, higher = more signal;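 also: z combines 667 nm emission intensity with signal-to-noise across three replicate slides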
Sequence of Concanavalin-A (Canavalia ensiformis) (P02866 whole entry, looked up): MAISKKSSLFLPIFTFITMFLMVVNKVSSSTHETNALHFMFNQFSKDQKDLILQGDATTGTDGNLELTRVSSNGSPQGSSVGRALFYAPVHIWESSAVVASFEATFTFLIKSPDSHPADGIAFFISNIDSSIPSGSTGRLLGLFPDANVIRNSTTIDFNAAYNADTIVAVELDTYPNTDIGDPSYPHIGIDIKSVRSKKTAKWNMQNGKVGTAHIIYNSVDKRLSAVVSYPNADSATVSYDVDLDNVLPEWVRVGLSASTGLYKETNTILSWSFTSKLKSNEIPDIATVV

[11] = anti-His antibody binders, primary screen, artefact control for SMM control protein annotation, biochemical, small-molecule microarray, 635 nm fluorescence (AID 1128); details: anti-His Alexa647 antibody binding, higher = more signal;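 also: score merges feature fluorescence with signal-to-noise for each printed compound spot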
[12] = test system: Human papillomavirus type 1a E7 protein (residues 1-88); test: HPV1a E7 small-molecule binders, primary screen, biochemical, small-molecule microarray, residues 1-88, 635 nm (AID 1129); details: small-molecule microarray binding, fluorescence 635 nm; higher = more signal
[13] = biological target: Focal adhesion kinase 1 (Homo sapiens) (UniProt Q05397); test: small-molecule microarray binders of FAK, primary screen, biochemical, 635/667 nm fluorescence, BSA, DTT (AID 1130); details: PTK2 binding, 635 nm fluorescence, higher = more signal;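 also: composite of spot emission at 667 nm and signal to noise over triplicate slides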
Sequence of Focal adhesion kinase 1 (Homo sapiens) (Q05397 whole entry, looked up): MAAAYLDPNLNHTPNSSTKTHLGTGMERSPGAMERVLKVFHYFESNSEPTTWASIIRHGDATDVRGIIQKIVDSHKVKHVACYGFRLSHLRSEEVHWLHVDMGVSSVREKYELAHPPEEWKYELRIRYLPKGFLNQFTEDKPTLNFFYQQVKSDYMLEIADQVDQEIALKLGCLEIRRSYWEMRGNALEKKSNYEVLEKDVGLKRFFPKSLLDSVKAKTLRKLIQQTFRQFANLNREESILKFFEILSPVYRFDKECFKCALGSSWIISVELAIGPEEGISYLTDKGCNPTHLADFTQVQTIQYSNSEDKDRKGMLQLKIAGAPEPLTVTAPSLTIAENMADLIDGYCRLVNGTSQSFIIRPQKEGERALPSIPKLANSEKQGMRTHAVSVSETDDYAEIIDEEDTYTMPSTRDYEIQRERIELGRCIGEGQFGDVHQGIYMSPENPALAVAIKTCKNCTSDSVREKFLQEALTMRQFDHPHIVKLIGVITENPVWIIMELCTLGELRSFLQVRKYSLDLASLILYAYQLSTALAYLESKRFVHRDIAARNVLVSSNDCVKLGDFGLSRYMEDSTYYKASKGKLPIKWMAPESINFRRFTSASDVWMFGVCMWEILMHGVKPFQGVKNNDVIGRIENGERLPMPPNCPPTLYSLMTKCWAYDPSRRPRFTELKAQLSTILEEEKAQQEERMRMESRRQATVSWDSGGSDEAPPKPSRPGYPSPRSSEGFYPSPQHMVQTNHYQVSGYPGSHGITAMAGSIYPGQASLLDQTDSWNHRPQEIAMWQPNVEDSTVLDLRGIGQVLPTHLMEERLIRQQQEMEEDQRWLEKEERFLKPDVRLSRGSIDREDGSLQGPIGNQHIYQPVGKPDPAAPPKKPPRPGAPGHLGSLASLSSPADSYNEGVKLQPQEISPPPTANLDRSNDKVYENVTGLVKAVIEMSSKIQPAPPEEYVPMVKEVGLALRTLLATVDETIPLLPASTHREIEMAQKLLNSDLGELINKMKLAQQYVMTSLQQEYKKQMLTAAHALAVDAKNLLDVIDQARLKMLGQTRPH

[14] = test system: Fibrinogen (Alexa647-labelled); test: fibrinogen binders on compound microarrays, profiling panel, artefact control for SMM control-protein annotation, biochemical, small-molecule microarray, 635/667 nm fluorescence (AID 1131); details: fibrinogen-A647 binding fluorescence, higher = more signal;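 also: z-score merges 667 nm fluorescence with per-spot signal-to-noise over triplicate slides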
[15] = biological target: Follistatin (Homo sapiens) (UniProt P19883); test: follistatin binders on small-molecule microarrays, primary screen, biochemical, small-molecule microarray, 635/667 nm fluorescence (AID 1132); details: FST binding, 635 nm fluorescence, higher = more signal
Sequence of Follistatin (Homo sapiens) (P19883 whole entry, looked up): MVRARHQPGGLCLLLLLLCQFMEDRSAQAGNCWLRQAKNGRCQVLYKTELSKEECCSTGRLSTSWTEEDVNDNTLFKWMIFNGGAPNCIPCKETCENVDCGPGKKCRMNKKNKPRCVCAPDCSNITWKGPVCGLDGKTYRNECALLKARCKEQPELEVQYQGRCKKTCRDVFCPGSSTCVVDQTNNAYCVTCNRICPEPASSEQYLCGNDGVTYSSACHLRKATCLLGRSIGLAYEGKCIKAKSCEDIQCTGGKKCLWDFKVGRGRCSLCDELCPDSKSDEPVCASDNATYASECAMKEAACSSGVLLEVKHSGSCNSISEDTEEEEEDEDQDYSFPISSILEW

[16] = biological target: Fibroblast growth factor 2 (Homo sapiens) (UniProt P09038); test: FGF2 binders on small-molecule microarrays, primary screen, biochemical, small-molecule microarray, 635/667 nm fluorescence (AID 1133); details: small-molecule microarray binding, FGF2, fluorescence 635/667; higher = more signal
Sequence of Fibroblast growth factor 2 (Homo sapiens) (P09038 whole entry, looked up): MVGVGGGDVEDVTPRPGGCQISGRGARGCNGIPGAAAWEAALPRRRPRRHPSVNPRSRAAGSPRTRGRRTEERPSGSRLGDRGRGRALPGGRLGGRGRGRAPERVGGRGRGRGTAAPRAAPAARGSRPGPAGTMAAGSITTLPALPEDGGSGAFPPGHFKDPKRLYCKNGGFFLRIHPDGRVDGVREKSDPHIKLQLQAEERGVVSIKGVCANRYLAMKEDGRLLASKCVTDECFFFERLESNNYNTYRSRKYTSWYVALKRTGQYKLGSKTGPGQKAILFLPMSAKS

[17] = mitochondrial membrane potential change in A549 cells, profiling panel, cell-based, JC-1 fluorescence, basal, 24 h, 100 nL (AID 1138); details: higher = more signal;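 also: A549 lung adenocarcinoma cells under basal conditions with no added stimulus; test concentration not given here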
[18] = test system: Lefty1; test: Lefty1 binders on small-molecule microarrays, primary screen, biochemical, small-molecule microarray, 635/667 nm fluorescence (AID 1139); details: small-molecule microarray binding, fluorescence 635/667; higher = more signal
[19] = test system: wheat germ agglutinin (Triticum aestivum), Alexa647-labelled; test: wheat germ agglutinin binders on compound microarrays, profiling panel, artefact control for SMM control-protein annotation, biochemical, small-molecule microarray, 635/667 nm fluorescence (AID 1140); details: WGA-A647 binding, 635 nm fluorescence, higher = more signal;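 also: score merges 667 nm feature emission with signal to noise over triplicate slides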
[20] = biological target: Luciferin 4-monooxygenase (Photinus pyralis) (UniProt P08659); test: firefly luciferase enzyme inhibitors, primary screen, biochemical, luminescence, purified enzyme, 2006 set (AID 1141); details: SteadyGlo luminescence, 30 min, higher = more signal, called active from +8 up or from −8 down;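 also: cell-free assay with purified firefly luciferase at 100 ng per well in PBS; test concentration not given here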
Sequence of Luciferin 4-monooxygenase (Photinus pyralis) (P08659 whole entry, looked up): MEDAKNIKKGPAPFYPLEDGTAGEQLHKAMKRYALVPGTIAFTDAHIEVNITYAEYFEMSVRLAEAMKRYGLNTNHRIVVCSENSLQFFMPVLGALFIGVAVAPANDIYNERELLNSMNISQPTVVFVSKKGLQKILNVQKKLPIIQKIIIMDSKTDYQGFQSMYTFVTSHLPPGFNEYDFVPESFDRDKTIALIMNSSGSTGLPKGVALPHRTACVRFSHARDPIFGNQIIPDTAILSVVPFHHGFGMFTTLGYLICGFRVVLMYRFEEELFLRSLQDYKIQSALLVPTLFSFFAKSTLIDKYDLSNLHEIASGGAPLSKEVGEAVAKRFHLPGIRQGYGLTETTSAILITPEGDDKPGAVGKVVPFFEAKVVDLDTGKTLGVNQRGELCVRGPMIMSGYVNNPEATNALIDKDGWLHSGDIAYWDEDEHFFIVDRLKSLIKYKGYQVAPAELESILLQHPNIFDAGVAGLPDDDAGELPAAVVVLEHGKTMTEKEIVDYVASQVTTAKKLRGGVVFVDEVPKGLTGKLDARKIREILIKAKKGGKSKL

Structure (SMILES) | composite z-score [1] | composite Z-score [2] | composite z-score [3] | composite z-score [4] | composite z-score [5] | composite z-score [6] | composite z-score [7] | composite z-score [8] | composite z-score [9] | composite z-score [10] | composite z-score [11] | composite z-score [12] | composite z-score [13] | composite z-score [14] | composite z-score [15] | composite z-score [16] | z-score [17] | composite z-score [18] | composite z-score [19] | z-score [20]
COCCOC(=O)N1C(=O)[C@@]2(c3cc(C#CCC(C(=O)OC)C(=O)OC)ccc31)[C@H](C(=O)Nc1nc3ccccc3s1)[C@H]1C(=O)O[C@H](c3ccccc3)[C@H](c3ccccc3)N1[C@@H]2c1ccccc1OCCO | 0.893 | 0.259 (inactive) | -0.0343 | -0.0956 | 0.559 | 1.9 | 0.581 | 1.29 | -0.0859 | 1.19 | 1.41 | 1.22 | 0.714 | 0.965 | 0.602 | 0.579 | -2.07 | 0.275 | 1.2 | -1.56 (inactive)
CN1C(=O)C2C=CC(C(O)c3ccco3)N(Nc3ccccc3)C2C1=O (stereo not given) | -0.152 | 0.472 (inactive) | 0.0974 | -0.0267 | 0.803 | -0.039 | 0.574 | 0.68 | 0.685 | 0.477 | 1.72 | 0.103 | -0.0653 | 0.822 | 0.861 | 0.33 | 0.207 | 0.332 | 0.594 | 0.0206 (inactive)
Cc1ccc([C@@H]2C[C@@H](Sc3ccccc3)[C@H](C(=O)O)CN2S(=O)(=O)c2ccc(C)cc2)cc1 | 0.26 | -0.571 (inactive) | 0.171 | 0.0019 | 0.726 | 2.89 | 0.986 | 1.29 | -0.144 | 1.03 | 1.98 | 1.26 | 0.373 | 0.956 | 0.868 | 0.507 | -1.42 | 0.589 | 1.14 | 1.88 (inactive)
O=C(CS)NCCCCCCNC(=O)[C@@H]1C[C@@H]2C(=O)N[C@@H](Cc3ccccc3)C(=O)N2[C@@H]1c1cccc(OCCO)c1 | -0.623 | 0.439 (inactive) | 0.169 | -0.0248 | 0.567 | 2.28 | -0.488 | 1.29 | 0.892 | 1.15 | 3.09 | 1.23 | 0.385 | 0.54 | 1.33 | 1.76 | -0.714 | 0.823 | 0.1 | -1.09 (inactive)
CO[C@H]1O[C@H](CO)[C@@H](OC(=O)Nc2ccc(C(F)(F)F)cc2)[C@H](OC(=O)Nc2ccc3c(c2)OCO3)[C@@H]1OC(=O)Nc1ccc2c(c1)OCO2 | 0.835 | -0.279 (inactive) | 0.149 | -0.164 | 0.238 | 1.83 | 0.579 | 1.33 | 0.0643 | 1.14 | 2.18 | 1.22 | 1.43 | 0.607 | 1.17 | 0.397 | -0.656 | 0.537 | 0.729 | -17.3 (active)
C=C(CCCC)/C(=C/C[C@@H](OC(=O)c1ccncc1)c1ccc(OCCO)cc1)c1cc(C(=O)OC)ccc1OC | 0.445 | -0.367 (inactive) | -0.0288 | -0.123 | 0.554 | 0.517 | 0.546 | 1.12 | 0.0685 | 0.249 | 0.551 | 1.12 | 0.0056 | -0.117 | 0.641 | 0.0097 | 1.21 | 0.865 | 0.229 | -0.551 (inactive)
CCN(CC)c1ccc(N2CC=CC34O[C@@H]5C=CCCOC(=O)C5[C@H]3C(=O)N(CCCCCCO)[C@@H]4C2=O)cc1 (stereo not given in full) | 0.254 | 0.469 (inactive) | -0.276 | -0.203 | 0.885 | 2.79 | 1.46 | 0.114 | -0.489 | -0.1 | 1.43 | 0.321 | 0.899 | -1.15 | -0.372 | -0.551 | -0.115 | 0.0079 | 0.623 | -4.35 (inactive)
COC(=O)[C@@]1(Cc2ccccc2)[C@H]2c3cc(C(=O)N4CCCC4)n(Cc4ccc(S(C)(=O)=O)cc4)c3C[C@H]2CN1C(=O)c1ccccc1 | 1.12 | 0.971 (inactive) | 0.511 | -0.173 | 0.902 | 1.92 | 0.559 | 1.29 | -0.832 | 0.978 | 1.27 | 1.27 | 2.05 | 1 | 1.03 | -0.771 | 0.687 | -0.07 | 1.08 | 1.3 (inactive)
COC(=O)[C@@]1(Cc2ccc(OC)cc2)[C@H]2c3cc(C(=O)N4CCCC4)n(Cc4ccc(O)c(OC)c4)c3C[C@H]2CN1C(=O)c1ccccc1 | 1.06 | 1.64 (inactive) | 1.18 | 0.437 | 0.845 | 3.32 | 1.09 | 0.535 | 0.114 | 0.988 | 2.89 | 0.926 | 0.264 | 0.724 | 0.379 | -0.1 | 1.44 | -0.304 | 1.11 | 1.62 (inactive)
C=CCNC(=O)[C@@H]1[C@H]2C(=O)O[C@H](c3ccccc3)[C@H](c3ccccc3)N2[C@H](c2ccc(O)cc2)[C@@]12C(=O)Nc1ccc(C#CCNC(N)=O)cc12 | 0.118 | 0.0219 (inactive) | -0.169 | -0.166 | 0.352 | 0.636 | 0.73 | 0.512 | -0.671 | 0.0889 | -0.22 | -0.222 | 0.186 | -0.609 | 0.842 | -0.598 | -1.27 | 0.538 | 0.414 | -0.895 (inactive)
